Measurements as given in PubChem BioAssay (EPA / NIEHS).
Records with an inconclusive call do not appear. The source made the active and inactive calls. Rule for the calls, unless noted: active = hit-call score of the fitted dose curve at least 0.9, where 1 is the maximum; inactive = score below 0.9.

Tests used:
[1] = target: Myc proto-oncogene protein (Homo sapiens) (UniProt P01106); test: ATG_Myc_CIS: Attagene CIS-FACTORIAL HepG2 Assay for human Myelocytomatosis (Myc) Proto-Oncogene Transcription Factor (AID 2282990); conditions: HepG2, Attagene cis-reporter transcription factor activity; actives raise or lower the signal
Chain of Myc proto-oncogene protein (Homo sapiens) (P01106 whole entry, looked up): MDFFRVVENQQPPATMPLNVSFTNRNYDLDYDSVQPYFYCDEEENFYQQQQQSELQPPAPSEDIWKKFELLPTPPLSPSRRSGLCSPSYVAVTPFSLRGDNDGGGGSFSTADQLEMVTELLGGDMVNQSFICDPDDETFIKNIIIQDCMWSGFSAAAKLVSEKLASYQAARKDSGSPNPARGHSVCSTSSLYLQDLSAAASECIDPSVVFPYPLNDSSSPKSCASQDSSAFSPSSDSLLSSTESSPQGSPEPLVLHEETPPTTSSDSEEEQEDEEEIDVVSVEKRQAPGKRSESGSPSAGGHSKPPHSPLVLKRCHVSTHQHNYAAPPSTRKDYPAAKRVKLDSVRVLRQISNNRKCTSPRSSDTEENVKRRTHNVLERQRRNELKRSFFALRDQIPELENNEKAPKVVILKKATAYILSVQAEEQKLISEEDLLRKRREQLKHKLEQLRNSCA
Outline: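 HepG2, transient MRTU transfection (cis promoters, endogenous TFs); 24 h dosing; TriZol RNA → oligo(dT) RT → PCR → 6-FAM primer extension → HpaI cut → CE. Bidirectional fit vs DMSO.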

[2] = ATG_NF_kB_CIS: Attagene CIS-FACTORIAL HepG2 Assay for human Nuclear Factor Kappa B (NF-kB) (AID 2282991); conditions: HepG2 Attagene cis-factorial NF-kB reporter mRNA; actives raise or lower the signal
Outline: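 Transient MRTU transfection of human HepG2 liver cells → 24 h chemical exposure → total RNA, oligo(dT) RT → PCR, 6-FAM primer extension, HpaI digest 2 h 37 C → CE fragment analysis. Bidirectional fitting, DMSO negative control.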

[3] = ATG_NRF2_ARE_CIS: Attagene CIS-FACTORIAL HepG2 Assay for human Nuclear Factor Erythroid 2 Related Factor 2 (NFR2) response to Antioxidant Response Elements (ARE) (AID 2282992); conditions: HepG2 Attagene ARE/NRF2 reporter, transcription factor activity; actives raise or lower the signal;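 for AC50: reporter mRNA level measured by RT-PCR and capillary electrophoresis fluorescence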
Outline: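 HepG2 cells transiently transfected with multiplexed cis-regulated reporter transcription units measure endogenous transcription factor activity. Reporter mRNA at 24 h is quantified by RT-PCR, fluorescent labelling and capillary electrophoresis, with bidirectional fitting relative to DMSO.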

[4] = ATG_Oct_MLP_CIS: Attagene CIS-FACTORIAL HepG2 Assay for human Octamer-Binding Transcription Factor (Oct) (AID 2282993); conditions: HepG2 Attagene cis-factorial Oct reporter, mRNA; actives raise or lower the signal
Outline: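 After 24 h compound exposure, transfected HepG2 cells were lysed for total RNA; reporter-specific cDNA was PCR-amplified, fluorescently labelled and sized by capillary electrophoresis. Bidirectional curve fitting used DMSO as baseline.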

[5] = target: Cellular tumor antigen p53 (Homo sapiens) (UniProt P04637); test: ATG_p53_CIS: Attagene CIS-FACTORIAL HepG2 Assay for human p53 Transcription Factor (AID 2282994); conditions: HepG2 p53 cis-element reporter, Attagene mRNA; actives raise or lower the signal
Chain of Cellular tumor antigen p53 (Homo sapiens) (P04637 whole entry, looked up): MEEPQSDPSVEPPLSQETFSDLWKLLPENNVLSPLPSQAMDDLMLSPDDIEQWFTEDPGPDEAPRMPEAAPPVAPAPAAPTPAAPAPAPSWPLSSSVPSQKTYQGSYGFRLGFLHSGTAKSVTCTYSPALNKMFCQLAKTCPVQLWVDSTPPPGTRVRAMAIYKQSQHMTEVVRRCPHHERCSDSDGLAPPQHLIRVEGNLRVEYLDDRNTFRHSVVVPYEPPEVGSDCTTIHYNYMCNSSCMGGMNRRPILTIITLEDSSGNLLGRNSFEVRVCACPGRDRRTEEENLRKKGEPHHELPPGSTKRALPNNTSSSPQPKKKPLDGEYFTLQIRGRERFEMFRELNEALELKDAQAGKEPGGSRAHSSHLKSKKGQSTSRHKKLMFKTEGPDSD
Outline: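 HepG2 cells transiently transfected with multiplexed cis-regulated reporter transcription units read endogenous TF activity. After 24 h compound exposure, reporter mRNA was quantified by RT-PCR, fluorescent labelling, HpaI digestion and capillary electrophoresis; bidirectional fits versus DMSO baseline.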

[6] = target: human Peroxisome Proliferator-activated Receptor delta (PPARd), PPARD (gene 5467) (UniProt Q03181); test: ATG_PPARd_TRANS: Attagene TRANS-FACTORIAL HepG2 Assay for human Peroxisome Proliferator-activated Receptor delta (PPARd) (AID 2283002; active = hit-call score of the fitted dose curve at least 0.9, where 1 is the maximum)
Chain of human Peroxisome Proliferator-activated Receptor delta (PPARd), PPARD (gene 5467) (Q03181 whole entry, looked up, the tested form may be a part): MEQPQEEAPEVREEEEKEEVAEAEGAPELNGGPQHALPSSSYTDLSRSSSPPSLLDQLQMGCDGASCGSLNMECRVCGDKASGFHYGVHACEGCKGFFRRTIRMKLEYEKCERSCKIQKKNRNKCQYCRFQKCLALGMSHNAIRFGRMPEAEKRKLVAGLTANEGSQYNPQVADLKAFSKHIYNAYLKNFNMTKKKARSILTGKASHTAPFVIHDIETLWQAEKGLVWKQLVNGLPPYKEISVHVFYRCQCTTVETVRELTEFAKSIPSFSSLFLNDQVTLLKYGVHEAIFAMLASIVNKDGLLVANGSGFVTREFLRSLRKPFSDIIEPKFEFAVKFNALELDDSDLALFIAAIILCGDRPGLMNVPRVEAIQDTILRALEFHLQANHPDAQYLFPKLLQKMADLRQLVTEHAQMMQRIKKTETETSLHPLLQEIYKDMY
Outline: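 Transient HepG2 transfection (multiple GAL4-UAS RTUs, chimeric receptor-Gal4); 24 h dosing; total RNA → oligo(dT) RT → PCR → 6-FAM primer extension → HpaI cut → CE. Positive direction vs DMSO.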

[7] = target: Nuclear receptor subfamily 1 group I member 2 (Homo sapiens) (UniProt O75469); test: ATG_PXR_TRANS: Attagene TRANS-FACTORIAL HepG2 Assay for human Pregnane X Receptor (PXR) (AID 2283008; active = hit-call score of the fitted dose curve at least 0.9, where 1 is the maximum)
Chain of Nuclear receptor subfamily 1 group I member 2 (Homo sapiens) (O75469 whole entry, looked up, the tested form may be a part): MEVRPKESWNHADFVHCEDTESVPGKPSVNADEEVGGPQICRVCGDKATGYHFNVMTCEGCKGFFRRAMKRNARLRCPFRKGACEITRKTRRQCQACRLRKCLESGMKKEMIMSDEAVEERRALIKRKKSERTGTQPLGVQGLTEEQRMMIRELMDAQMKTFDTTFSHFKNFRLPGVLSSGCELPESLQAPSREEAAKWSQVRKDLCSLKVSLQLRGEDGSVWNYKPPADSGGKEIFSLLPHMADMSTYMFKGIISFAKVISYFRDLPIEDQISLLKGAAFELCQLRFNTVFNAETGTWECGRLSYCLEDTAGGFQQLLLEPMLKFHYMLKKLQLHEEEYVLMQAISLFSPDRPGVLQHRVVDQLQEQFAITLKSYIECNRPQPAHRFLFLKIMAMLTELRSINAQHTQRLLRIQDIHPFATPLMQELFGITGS
Outline: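 HepG2 cells transiently transfected with multiple reporter units, here a PXR-GAL4 chimera driving a GAL4-UAS reporter; 24 h compound exposure. Reporter mRNA measured by RT-PCR, FAM labelling and capillary electrophoresis; gain of signal fitted against DMSO baseline.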

[8] = target: human Retinoic Acid Receptor gamma (RARg), RARG (gene 5916) (UniProt P13631); test: ATG_RARg_TRANS: Attagene TRANS-FACTORIAL HepG2 Assay for human Retinoic Acid Receptor gamma (RARg) (AID 2283009; active = hit-call score of the fitted dose curve at least 0.9, where 1 is the maximum)
Chain of human Retinoic Acid Receptor gamma (RARg), RARG (gene 5916) (P13631 whole entry, looked up, the tested form may be a part): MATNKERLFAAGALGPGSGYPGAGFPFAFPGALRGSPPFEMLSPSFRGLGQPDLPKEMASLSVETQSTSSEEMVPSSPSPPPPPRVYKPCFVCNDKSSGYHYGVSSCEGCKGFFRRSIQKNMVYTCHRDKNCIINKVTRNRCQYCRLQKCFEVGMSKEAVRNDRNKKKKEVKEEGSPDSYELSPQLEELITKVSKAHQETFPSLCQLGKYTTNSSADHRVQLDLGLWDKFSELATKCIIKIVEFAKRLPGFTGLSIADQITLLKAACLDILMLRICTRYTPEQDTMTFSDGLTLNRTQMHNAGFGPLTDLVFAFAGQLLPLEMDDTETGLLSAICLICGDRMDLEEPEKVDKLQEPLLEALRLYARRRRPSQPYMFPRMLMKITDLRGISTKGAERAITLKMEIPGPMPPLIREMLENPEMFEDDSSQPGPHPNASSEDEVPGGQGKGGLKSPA
Outline: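 HepG2 transiently transfected with GAL4-UAS reporter units and chimeric NR-Gal4 constructs; 24 h compound exposure. Reporter mRNA quantified by RT-PCR, FAM labeling, HpaI digestion and capillary electrophoresis; gain-of-signal versus DMSO.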

[9] = target: human RAR-related Orphan Receptor gamma (RORg), RORC (gene 6097) (UniProt P51449); test: ATG_RORg_TRANS: Attagene TRANS-FACTORIAL HepG2 Assay for human RAR-related Orphan Receptor gamma (RORg) (AID 2283011; active = hit-call score of the fitted dose curve at least 0.9, where 1 is the maximum)
Chain of human RAR-related Orphan Receptor gamma (RORg), RORC (gene 6097) (P51449 whole entry, looked up, the tested form may be a part): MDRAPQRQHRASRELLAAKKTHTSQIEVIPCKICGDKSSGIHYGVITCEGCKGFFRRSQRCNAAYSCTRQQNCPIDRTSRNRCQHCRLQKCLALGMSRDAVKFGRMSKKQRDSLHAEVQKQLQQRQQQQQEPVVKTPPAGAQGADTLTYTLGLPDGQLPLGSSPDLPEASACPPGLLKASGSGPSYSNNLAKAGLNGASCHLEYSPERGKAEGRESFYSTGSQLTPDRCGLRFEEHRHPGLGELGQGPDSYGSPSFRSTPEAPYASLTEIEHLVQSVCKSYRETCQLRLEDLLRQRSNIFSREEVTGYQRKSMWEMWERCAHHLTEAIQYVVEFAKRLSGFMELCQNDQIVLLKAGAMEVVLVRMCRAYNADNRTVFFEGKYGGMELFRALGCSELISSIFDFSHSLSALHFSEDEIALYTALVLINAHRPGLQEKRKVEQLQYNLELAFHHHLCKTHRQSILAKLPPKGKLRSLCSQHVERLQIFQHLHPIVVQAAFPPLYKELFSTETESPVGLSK
Outline: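 Chimeric RORg-Gal4 transactivation in transfected HepG2; 24 h exposure; RT-PCR/capillary electrophoresis readout of reporter mRNA, DMSO baseline.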

[10] = target: human Retinoic Acid Receptor beta (RARb), RARB (gene 5915) (UniProt P10826); test: ATG_RARb_TRANS: Attagene TRANS-FACTORIAL HepG2 Assay for human Retinoic Acid Receptor beta (AID 2283004; active = hit-call score of the fitted dose curve at least 0.9, where 1 is the maximum)
Chain of human Retinoic Acid Receptor beta (RARb), RARB (gene 5915) (P10826 whole entry, looked up, the tested form may be a part): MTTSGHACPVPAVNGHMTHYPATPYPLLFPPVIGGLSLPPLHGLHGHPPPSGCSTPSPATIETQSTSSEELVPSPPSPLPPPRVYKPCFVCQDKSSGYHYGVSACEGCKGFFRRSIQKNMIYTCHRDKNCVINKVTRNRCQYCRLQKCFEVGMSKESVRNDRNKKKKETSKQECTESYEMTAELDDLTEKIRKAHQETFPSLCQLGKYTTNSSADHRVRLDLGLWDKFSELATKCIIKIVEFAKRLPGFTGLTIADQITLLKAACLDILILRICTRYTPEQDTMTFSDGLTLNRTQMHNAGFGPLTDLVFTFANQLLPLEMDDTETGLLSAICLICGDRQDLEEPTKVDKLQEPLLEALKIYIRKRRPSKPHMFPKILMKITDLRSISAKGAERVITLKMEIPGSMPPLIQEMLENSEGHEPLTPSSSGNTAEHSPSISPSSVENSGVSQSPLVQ
Outline: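 Fluorescent capillary-electrophoresis detection of GAL4-UAS reporter mRNA defines the endpoint, with induction over DMSO-treated wells scored as activity. Transiently transfected human hepatoma HepG2 cells expressing exogenous NR–Gal4 proteins are exposed to test chemicals for 24 h.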

[11] = target: Retinoic acid receptor alpha (Homo sapiens) (UniProt P10276); test: ATG_RARa_TRANS: Attagene TRANS-FACTORIAL HepG2 Assay for human Retinoic Acid Receptor alpha (RARa) (AID 2283005; active = hit-call score of the fitted dose curve at least 0.9, where 1 is the maximum)
Chain of Retinoic acid receptor alpha (Homo sapiens) (P10276 whole entry, looked up, the tested form may be a part): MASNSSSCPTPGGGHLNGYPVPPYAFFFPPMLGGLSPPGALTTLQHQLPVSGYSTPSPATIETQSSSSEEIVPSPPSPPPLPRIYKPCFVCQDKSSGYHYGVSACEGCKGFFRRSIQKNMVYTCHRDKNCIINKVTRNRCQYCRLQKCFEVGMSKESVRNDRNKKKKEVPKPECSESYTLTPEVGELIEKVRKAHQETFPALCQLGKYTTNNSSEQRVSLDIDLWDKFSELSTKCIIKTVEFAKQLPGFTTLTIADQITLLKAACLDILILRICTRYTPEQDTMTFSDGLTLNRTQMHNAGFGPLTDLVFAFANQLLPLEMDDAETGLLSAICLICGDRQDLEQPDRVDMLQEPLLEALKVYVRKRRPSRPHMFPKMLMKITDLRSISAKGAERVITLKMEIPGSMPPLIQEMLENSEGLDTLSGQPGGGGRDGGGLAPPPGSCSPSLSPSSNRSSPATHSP
Outline: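 Reporter transcripts, measured by RT-PCR with fluorescent labeling and capillary electrophoresis after 24 h dosing, reflect activity of an exogenous human RARa–GAL4 fusion in transiently transfected HepG2. Fitted for increase relative to DMSO.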

[12] = target: Peroxisome proliferator-activated receptor gamma (Homo sapiens) (UniProt P37231); test: ATG_PPARg_TRANS: Attagene TRANS-FACTORIAL HepG2 Assay for human Peroxisome Proliferator-activated Receptor-gamma (PPARg) (AID 2283007; active = hit-call score of the fitted dose curve at least 0.9, where 1 is the maximum)
Chain of Peroxisome proliferator-activated receptor gamma (Homo sapiens) (P37231 whole entry, looked up, the tested form may be a part): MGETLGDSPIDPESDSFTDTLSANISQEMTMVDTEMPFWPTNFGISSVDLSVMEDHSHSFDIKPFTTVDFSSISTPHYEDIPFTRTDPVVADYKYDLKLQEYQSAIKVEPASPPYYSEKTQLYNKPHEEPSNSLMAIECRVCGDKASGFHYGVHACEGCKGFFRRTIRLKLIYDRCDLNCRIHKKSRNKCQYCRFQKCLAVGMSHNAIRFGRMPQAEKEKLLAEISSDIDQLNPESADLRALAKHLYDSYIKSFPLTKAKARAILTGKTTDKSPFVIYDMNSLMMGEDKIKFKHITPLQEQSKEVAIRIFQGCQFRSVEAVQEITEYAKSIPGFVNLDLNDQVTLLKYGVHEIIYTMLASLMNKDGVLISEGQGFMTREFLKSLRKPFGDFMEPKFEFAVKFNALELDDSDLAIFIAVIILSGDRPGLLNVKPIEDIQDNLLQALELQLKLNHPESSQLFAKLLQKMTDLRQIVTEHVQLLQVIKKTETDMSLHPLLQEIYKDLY
Outline: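 Transient transfection of HepG2 with GAL4-UAS-driven reporter units; chemical dosing 24 h; total RNA → oligo(dT) RT → PCR with reporter primers → 6-FAM primer extension → HpaI digest 2 h 37 C → capillary electrophoresis. Positive direction vs DMSO.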

[13] = target: human RAR-related Orphan Receptor beta (RORb), RORB (gene 6096) (UniProt Q92753); test: ATG_RORb_TRANS: Attagene TRANS-FACTORIAL HepG2 Assay for human RAR-related Orphan Receptor beta (RORb) (AID 2283010; active = hit-call score of the fitted dose curve at least 0.9, where 1 is the maximum)
Chain of human RAR-related Orphan Receptor beta (RORb), RORB (gene 6096) (Q92753 whole entry, looked up, the tested form may be a part): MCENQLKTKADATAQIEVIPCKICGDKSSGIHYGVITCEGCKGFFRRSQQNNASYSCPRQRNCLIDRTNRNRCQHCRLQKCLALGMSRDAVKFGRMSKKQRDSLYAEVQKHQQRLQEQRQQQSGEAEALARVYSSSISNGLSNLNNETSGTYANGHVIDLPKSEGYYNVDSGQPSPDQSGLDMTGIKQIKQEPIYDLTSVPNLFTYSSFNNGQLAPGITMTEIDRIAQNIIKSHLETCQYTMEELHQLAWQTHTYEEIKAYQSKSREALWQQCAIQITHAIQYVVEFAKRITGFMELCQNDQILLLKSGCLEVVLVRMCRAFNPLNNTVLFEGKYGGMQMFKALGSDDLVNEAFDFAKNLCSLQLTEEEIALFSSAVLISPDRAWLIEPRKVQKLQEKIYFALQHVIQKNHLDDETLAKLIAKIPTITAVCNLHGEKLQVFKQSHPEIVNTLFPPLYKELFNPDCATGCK
Outline: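 HepG2 cells transiently transfected with GAL4-UAS reporter units expressing chimeric NR-Gal4 protein; reporter mRNA measured 24 h after dosing by RT-PCR, 6-FAM labelling and capillary electrophoresis. Gain-of-signal fitted relative to DMSO baseline.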

[14] = target: human Peroxisome Proliferator-activated Receptor alpha (PPARa), PPARA (gene 5465) (UniProt Q07869); test: ATG_PPARa_TRANS: Attagene TRANS-FACTORIAL HepG2 Assay for human Peroxisome Proliferator-activated Receptor alpha (PPARa) (AID 2283001; active = hit-call score of the fitted dose curve at least 0.9, where 1 is the maximum;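 for AC50: potency for gain of reporter signal over DMSO so agonist or activator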)
Outline: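 Read-out is fluorescence of reporter cDNA fragments resolved by capillary electrophoresis after RT-PCR. Human HepG2 liver cells carried transfected PPARa-Gal4 chimera and GAL4-UAS reporter units, treated 24 h; activity scored as increase over DMSO.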

[15] = BSK_3C_uPAR: BioMAP Diversity Plus: 3C Assay for Urokinase-type plasminogen activator receptor (uPAR) Biomarker Activity (AID 2282998); conditions: BioMAP 3C HUVEC, uPAR biomarker ELISA; actives raise or lower the signal
Outline: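 Values derive from bidirectional curve fitting relative to DMSO, which served as baseline of activity. uPAR was measured by ELISA in human umbilical vein endothelial primary cultures 24 h after compound addition.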

[16] = BSK_3C_VCAM1: BioMAP Diversity Plus: 3C Assay for Vascular cell adhesion molecule 1 (VCAM1) Biomarker Activity (AID 2282999); conditions: BioMAP 3C HUVEC, VCAM1 ELISA, cytokine-stimulated; actives raise or lower the signal
Outline: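 Endothelial cells from human umbilical vein are treated with test chemical. At 24 h, VCAM-1 is measured by ELISA, and responses in either direction are fitted relative to DMSO.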

[17] = BSK_4H_Eotaxin3: BioMAP Diversity Plus: 4H Assay for Eotaxin 3 Biomarker Activity (AID 2283000); conditions: primary human endothelial cells (HUVEC); actives raise or lower the signal;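 note: CCL26 protein level quantified by ELISA in parallel with SRB cytotoxicity check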
Outline: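 ELISA quantitation of CCL26 (Eotaxin-3) protein from chemically dosed human vascular endothelial cells at 24 h; increases and decreases both scored relative to DMSO-treated baseline.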

[18] = read-out: Intercellular Adhesion Molecule 1 (ICAM1), ICAM1 (gene 3383); test: BSK_3C_ICAM1: BioMAP Diversity Plus: 3C Assay for Intercellular Adhesion Molecule 1 (ICAM1) Biomarker Activity (AID 2283003); conditions: primary human endothelial cells (HUVEC); actives raise or lower the signal
Outline: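 HUVEC primary cells stimulated under 3C conditions; ICAM1 measured by ELISA 24 h after compound dosing. Curves fitted bidirectionally against the DMSO baseline. Overt cytotoxicity checked by SRB staining of parallel cultures.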

[19] = BSK_3C_Proliferation: Cell Proliferation Assessment in the BioMAP Diversity Plus: 3C Assay (AID 2283006); conditions: primary human endothelial cells (HUVEC);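 for AC50: potency may reflect either rise or fall in cell number versus DMSO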
Outline: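 Subconfluent HUVEC (3C system) cultured with chemical; relative cell number read at 48 h by sulforhodamine B total-protein staining (0.1% SRB after 10% TCA fixation, 560 nm). Bidirectional fit relative to DMSO.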

[20] = BSK_3C_TissueFactor: BioMAP Diversity Plus: 3C Assay for Tissue Factor Biomarker Activity (AID 2282997); conditions: BioMAP 3C HUVEC, tissue factor biomarker readout; actives raise or lower the signal
Outline: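 Endothelial monolayers (human umbilical vein, primary) are dosed, incubated 24 h, and assayed for Tissue Factor by ELISA; DMSO serves as negative control for bidirectional fitting.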

Measured: AC50

CC(C)(c1ccccc1)c1cc(-n2nc3ccccc3n2)c(O)c(C(C)(C)c2ccccc2)c1
inactive: [1] | [2] | [3] | [4] | [5] | [6] | [7] | [8] | [9]

O=S1OC[C@@H]2[C@H](CO1)[C@]1(Cl)C(Cl)=C(Cl)[C@@]2(Cl)C1(Cl)Cl (stereo not given in full)
active: [4] 100 µM | [7] 4.5 µM
inactive: [1] | [2] | [3] | [5] | [10] | [11] | [8]

Cc1cc(Cl)ccc1O
inactive: [1] | [2] | [4] | [5] | [11] | [12] | [7]
active: [3] 37.1 µM

CCN(CCO)CCO
inactive: [1] | [2] | [3] | [4] | [5] | [11]

CCOP(=S)(OCC)Oc1ccc(Cl)cc1Cl
inactive: [1] | [2] | [4] | [5] | [6] | [12] | [13] | [9]
active: [3] 43.7 µM | [7] 3.85 µM

CC(C)[C@H](C(=O)OC(C#N)c1cccc(Oc2ccccc2)c1)c1ccc(OC(F)F)cc1 (stereo not given in full)
inactive: [1] | [2] | [3] | [4] | [5] | [12]
active: [7] 0.693 µM

O=c1[nH]c2ccccc2n1C1CCN(CCCC(c2ccc(F)cc2)c2ccc(F)cc2)CC1
active: [3] 3.15 µM
inactive: [1] | [2] | [4] | [5] | [7]

O=C(Nc1ccc(Br)cc1)c1cc(Br)cc(Br)c1O
active: [3] 2.91 µM | [4] 5.3 µM | [14] 4.97 µM | [12] 11.7 µM | [7] 4.69 µM
inactive: [1] | [2] | [6] | [11] | [8] | [13]

Cc1cc(C)cc(C)c1
not listed: [5] | [6] | [7] | [9] | [11] | [12] | [14] | [20]
inactive: all other assays above

COCCl
inactive: [1] | [2] | [3] | [4] | [14] | [6] | [10] | [12] | [7] | [9]

O=NN1CCCCCCC1
inactive: [1] | [2] | [4] | [5] | [12] | [7]
active: [3] 114 µM

CC(C)(COCC1CO1)COCC1CO1 (stereo not given)
active: [3] 49.8 µM | [20] 3.97 µM | [19] 20 µM
not listed: [5] | [8] | [11] | [13] | [14]
inactive: all other assays above
